The list is not random: actives were taken first. Their share in the collection is about 0.9%.
SRC3 TRFRET art: flags TR-FRET format artefacts in PPARgamma SRC-3 recruitment agonist screen. TR-FRET artefact counter-screen, PPARgamma/SRC-3 format; active compounds read high. TR-FRET ratio at 8 µM. actives 0.39% (n = 99,000); in the data active means TR-FRET ratio above about 2000
SRC2 TRFRET art: flags TR-FRET format artefacts in PPARgamma SRC-2 recruitment agonist screen; TR-FRET artefact counter-screen; active compounds read high; TR-FRET ratio at 8 µM; actives 0.4% (n = 200,000); in the data active means TR-FRET ratio above about 2000
SRC1 TRFRET art: flags TR-FRET format artefacts in PPARgamma SRC-1 recruitment agonist screen; AID 1051; TR-FRET detection artefact counter-screen, emission ratio; active compounds read high; TR-FRET ratio at 8 µM; actives 0.34% (n = 99,000); in the data active means TR-FRET ratio above about 2300
PPARg SRC-2 ag: agonists of SRC-2 recruitment by human PPARgamma; AID 1032; PPARgamma LBD-SRC-2 recruitment, biochemical; activation, % at 8 µM; actives 0.34% (n = 200,000);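 further: 0% = vehicle and 100% = reference agonist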
Target sequence (P37231 whole entry, looked up, the tested form may be a part): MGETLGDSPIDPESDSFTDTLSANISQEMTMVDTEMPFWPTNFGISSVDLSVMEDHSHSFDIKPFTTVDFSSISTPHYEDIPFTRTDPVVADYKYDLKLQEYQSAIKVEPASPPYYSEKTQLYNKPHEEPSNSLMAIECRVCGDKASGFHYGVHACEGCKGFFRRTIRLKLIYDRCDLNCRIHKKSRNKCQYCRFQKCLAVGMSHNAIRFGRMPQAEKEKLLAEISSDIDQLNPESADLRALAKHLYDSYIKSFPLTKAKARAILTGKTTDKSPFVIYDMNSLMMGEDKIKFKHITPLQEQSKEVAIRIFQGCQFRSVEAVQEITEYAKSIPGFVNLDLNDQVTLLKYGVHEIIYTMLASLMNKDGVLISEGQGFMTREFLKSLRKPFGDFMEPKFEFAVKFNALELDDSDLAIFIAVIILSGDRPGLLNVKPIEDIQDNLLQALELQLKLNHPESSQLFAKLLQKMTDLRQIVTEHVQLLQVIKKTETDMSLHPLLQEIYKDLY
PPARg SRC-3 ag: promotes SRC-3 coactivator recruitment by human PPARgamma. P37231. biochemical PPARgamma/SRC-3 coactivator recruitment assay. activation, % at 8 µM. actives 0.26% (n = 200,000). AID 731; in the data active means activation above about 23%;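 further: 0% = DMSO and 100% = reference agonist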
PPARg SRC-1 ag: agonists of human PPARgamma SRC-1 coactivator recruitment; activation, % at 8 µM; PPARgamma-SRC-1 coactivator recruitment biochemical assay; actives 0.41% (n = 200,000); P37231; in the data active means activation above about 19%;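 further: 0% = DMSO and 100% = reference agonist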
PPARg SRC2 ag: human PPARgamma SRC-2 recruitment agonism, confirmation; shares compounds with PPARg SRC-3 ag; biochemical SRC-2 recruitment by PPARgamma; activation, % at 8 µM; actives 52% (n = 790);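 further: 0% = vehicle alone and 100% = reference agonist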
PPARg SRC1 ag: confirmation of agonists of SRC-1 recruitment by human PPARgamma; shares compounds with PPARg SRC-3 ag; PPARgamma–SRC-1 coactivator recruitment biochemical assay; activation, % at 8 µM; actives 43% (n = 790); AID 1300; in the data active means activation above about 20%;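 further: 0% = vehicle wells and 100% = reference agonist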
PPARg SRC3 ag: human PPARgamma SRC-3 recruitment agonism, confirmation | actives 29% (n = 790) | activation, % at 8 µM | shares compounds with PPARg SRC-3 ag | biochemical PPARgamma-SRC-3 coactivator recruitment, agonist mode; in the data active means activation above about 24%;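 further: 0% = vehicle wells and 100% = reference agonist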
Active calls of the source: *. Unless noted, no stated cut-off is given here; in the data, active means activation above about 22%; inactive means the rest.

Screening O=C(c1ccco1)N1CCN(S(=O)(=O)Cc2ccccc2Cl)CC1 returned SRC3 TRFRET art 1535, SRC2 TRFRET art 1604, SRC1 TRFRET art 1900, PPARg SRC-2 ag 8.8, PPARg SRC-3 ag -3.8 and PPARg SRC-1 ag 5.3.
For Cn1c(=S)[nH]c2scc(-c3cccs3)c2c1=O the results were SRC3 TRFRET art 2495*, SRC2 TRFRET art 2702*, SRC1 TRFRET art 3197*, PPARg SRC-2 ag 42.3*, PPARg SRC-3 ag 26.7*, PPARg SRC-1 ag 50.4*, PPARg SRC2 ag 57.4*, PPARg SRC1 ag 41.4* and PPARg SRC3 ag 36.5*.
`O=c1c2ccccc2c(-c2n[nH]c(=S)o2)nn1Cc1ccccc1` gave SRC3 TRFRET art 2375*, SRC2 TRFRET art 2234*, SRC1 TRFRET art 2576*, PPARg SRC-2 ag 27.8*, PPARg SRC-3 ag 15.8, PPARg SRC-1 ag 23.4*, PPARg SRC2 ag 48.7*, PPARg SRC1 ag 42.1* and PPARg SRC3 ag 30.9*.
Screening CC(CCc1ccccc1)NC(=O)CCCCCNc1nc(=S)[nH]c2ccccc12 (stereo not drawn) returned SRC3 TRFRET art 1480, SRC2 TRFRET art 1648, SRC1 TRFRET art 1872, PPARg SRC-2 ag 3.9, PPARg SRC-3 ag 0.9 and PPARg SRC-1 ag 8.7.
CCN(CC)c1ccc(NC(=O)/C=C/c2cc(Br)ccc2OC)cc1 was read as SRC2 TRFRET art 1525, PPARg SRC-2 ag 17.3, PPARg SRC-3 ag 12.8, PPARg SRC-1 ag 23.8*, PPARg SRC2 ag 1.3, PPARg SRC1 ag 4.0 and PPARg SRC3 ag 3.1.
Cc1ccc(C)c(/C=N/n2cc(-c3ccccc3)[nH]c2=S)c1 was read as SRC3 TRFRET art 1480, SRC2 TRFRET art 1728, SRC1 TRFRET art 1705, PPARg SRC-2 ag 5.0, PPARg SRC-3 ag 3.2 and PPARg SRC-1 ag -2.9.
Screening COc1cc(-c2nc3ccccc3s2)ccc1O returned SRC2 TRFRET art 2089*, PPARg SRC-2 ag 30.3*, PPARg SRC-3 ag 30.7*, PPARg SRC-1 ag 23.4*, PPARg SRC2 ag 30.5*, PPARg SRC1 ag 32.7* and PPARg SRC3 ag 22.6.
For O=C(Cn1cnc([N+](=O)[O-])n1)N/N=C/c1cc(Cl)ccc1O the results were SRC3 TRFRET art 1678, SRC2 TRFRET art 1561, SRC1 TRFRET art 1784, PPARg SRC-2 ag 4.7, PPARg SRC-3 ag 0.6 and PPARg SRC-1 ag 9.0.
Screening CC12CCC(C(=O)N(CSC(=S)N/N=C\c3ccccc3O)C1=O)C2(C)C (stereo not drawn) returned SRC2 TRFRET art 1953, PPARg SRC-2 ag 30.2*, PPARg SRC-3 ag 42.9*, PPARg SRC-1 ag 17.7, PPARg SRC2 ag 45.6*, PPARg SRC1 ag 43.5* and PPARg SRC3 ag 24.9*.
Screening Nc1cc2nsnc2cc1Br returned SRC2 TRFRET art 6354*, PPARg SRC-2 ag 265.2*, PPARg SRC-3 ag 333.8*, PPARg SRC-1 ag 230.5*, PPARg SRC2 ag 224.9*, PPARg SRC1 ag 166.8* and PPARg SRC3 ag 149.9*.
`CCCCC(CC)Cn1c(N)c(C#N)c2nc3ccccc3nc21` (stereo not drawn) gave SRC2 TRFRET art 1503, PPARg SRC-2 ag 9.6, PPARg SRC-3 ag 7.0 and PPARg SRC-1 ag 1.8.
Screening Oc1c(Cl)cc(Cl)cc1CNc1ccc(Br)cn1 returned SRC2 TRFRET art 1523, PPARg SRC-2 ag 0.3, PPARg SRC-3 ag -4.4 and PPARg SRC-1 ag 1.9.
For C=CCn1c(-c2cc(Cl)ccc2OC)n[nH]c1=S the results were SRC2 TRFRET art 1913, PPARg SRC-2 ag 26.0*, PPARg SRC-3 ag 19.7, PPARg SRC-1 ag 18.9*, PPARg SRC2 ag 29.7*, PPARg SRC1 ag 21.5* and PPARg SRC3 ag 21.1.
Screening CCOC(=O)c1c(C)[nH]sc1=S returned SRC2 TRFRET art 2727*, PPARg SRC-2 ag 58.4*, PPARg SRC-3 ag 70.3*, PPARg SRC-1 ag 40.5*, PPARg SRC2 ag 33.4*, PPARg SRC1 ag 20.6* and PPARg SRC3 ag 24.9*.
`CC(C)CC(COCc1ccc(Cl)cc1)N1CCN(C(=O)c2ccc(Cl)cc2Cl)CCC1=O` (stereo not drawn) gave SRC3 TRFRET art 1360, SRC2 TRFRET art 1423, SRC1 TRFRET art 1467, PPARg SRC-2 ag 1.4, PPARg SRC-3 ag -1.1 and PPARg SRC-1 ag 3.8.
For Cc1c(Cl)cnc(NC(=O)COC(=O)CCc2nc3ccccc3s2)c1Cl the results were SRC3 TRFRET art 1621, SRC2 TRFRET art 1627, SRC1 TRFRET art 1990, PPARg SRC-2 ag -5.1, PPARg SRC-3 ag -6.4 and PPARg SRC-1 ag 3.5.
`CCc1cc2c(=O)n(-c3ccccc3)c(=S)[nH]c2s1` gave SRC2 TRFRET art 2026*, PPARg SRC-2 ag 37.3*, PPARg SRC-3 ag 40.6*, PPARg SRC-1 ag 27.2*, PPARg SRC2 ag 31.4*, PPARg SRC1 ag 25.4* and PPARg SRC3 ag 23.6.
COc1ccc(OC)c(NC(=O)c2ccc(CSc3ncccn3)cc2)c1 was read as SRC3 TRFRET art 1429, SRC2 TRFRET art 1387, SRC1 TRFRET art 1690, PPARg SRC-2 ag 5.8, PPARg SRC-3 ag -1.9 and PPARg SRC-1 ag -3.5.
`CCOC(=O)C1CCCN(CC(=O)Nc2c(C(=O)OC)[nH]c3ccc(Br)cc23)C1` (stereo not drawn) gave SRC2 TRFRET art 2688*, PPARg SRC-2 ag 40.3*, PPARg SRC-3 ag 42.5*, PPARg SRC-1 ag 25.9*, PPARg SRC2 ag 34.5*, PPARg SRC1 ag 23.0* and PPARg SRC3 ag 24.4*.
For CCCNS(=O)(=O)c1cc(Cl)ccc1OC the results were SRC3 TRFRET art 1661, SRC2 TRFRET art 1561, SRC1 TRFRET art 1760, PPARg SRC-2 ag -4.0, PPARg SRC-3 ag 3.4 and PPARg SRC-1 ag 1.9.
Screening NS(=O)(=O)c1ccc(-c2ccc(/C=C3\C(=O)Nc4cc(Cl)ccc43)o2)cc1 returned SRC3 TRFRET art 1999, SRC2 TRFRET art 1867, SRC1 TRFRET art 1718, PPARg SRC-2 ag 16.4, PPARg SRC-3 ag 16.4, PPARg SRC-1 ag 26.6*, PPARg SRC2 ag 30.7*, PPARg SRC1 ag 15.6 and PPARg SRC3 ag 17.7.
